We go through 40 compounds from PubChem BioAssay (NCATS).

Records with an inconclusive call do not appear. Where a call stands in place of a potency, no number is given. The source made the active and inactive calls. Calls come from the whole dose curve; as a rule, active = well fitted cell-killing curve with a large enough effect; inconclusive = small, poorly fitted or top-dose-only effect; inactive = flat fitted curve, though single readings scatter.
Potency is the fitted concentration of half-maximal effect.

A short description of this assay: qHTS of pediatric cancer cell lines to identify multiple opportunities for drug repurposing: Primary screen for RD cells (AID 1347104). Note: nearly all actives have a fitted effect of over 55% in size. The following applies: RD rhabdomyosarcoma viability, CellTiter-Glo luminescence, 48 h; series mostly up to 46 µM. An excerpt:
Drug repurposing or repositioning has been offered as a strategy for drug development in oncology programs. This approach has special potential for childhood cancers and other rare or orphan diseases, where the expected return on new drug development has been a disincentive to pharmaceuticals. […] In this project we exploit the poly-pharmacology of drugs to discover new indications via phenotypic screening of a panel of 19 well-characterized cell lines derived from solid tumors seen in children and adolescents. The goal is to identify approved drugs with previously unrecognized anticancer properties that has the potential to reveal new mechanisms and biological processes involved in carcinogenesis or drug resistance. We employed a titration-based paradigm (quantitative high-throughput screening or qHTS), where all compounds were tested at multiple concentrations for their effect on cell viability. Concentration-response curves (CRCs) were derived directly from the primary screen, and both potency and efficacy values were used to identify compounds with robust bioactivity profiles. We screened the NIH Chemical Genomics Center (NCGC) Pharmaceutical Collection (NPC) and Mechanism Interrogation Plate (MIPE) small molecule collections of approved and investigational compounds against these cell lines; and measured metabolically active cells after 48 hours of compound treatment as a proxy for cell viability. […] Assay Submitter: Nathalia J. Martinez, National Center for Advancing Translational Sciences, National Institutes of Health, Rockville, MD, USA; email: natalia.martinez@nih.gov Shen, M et al. Quantitative high-throughput phenotypic screening of pediatric cancer cell lines identifies multiple opportunities for drug repurposing. Oncotarget 2017 Dec 19;9(4):4758-4772. PMID 29435139.
The cells were obtained from University of North Carolina (UNC), Pediatric Preclinical Testing Program (PPT), and Coriell Institute (CI). qHTS cell viability assay: Cells were assayed in growth media at a density of 500-1,000 cells/well. Five microliters of cells were dispensed into 1,536-well, white, solid-bottom, TC-treated plates (Greiner Bio One) using a multidrop dispenser and incubated at 37 degrees C, 5% CO2, under a humidified atmosphere for 5 hours. Twenty-three nanoliters of compounds and controls (neutral control DMSO or positive control bortezomib at final concentration of 2.3 µM) were subsequently transferred by Kalypsys pintool. For primary screens, the MIPE collection was tested at 11-point dilutions (final concentrations range from 0.78 nM to 46 µM) and the NPC collection at 8-point dilutions (final concentrations range from 0.59 nM to 46 µM). Compounds tested in follow-up screens were assayed at 11-point dilutions. Cells were incubated for 48 hours, followed by addition of 3 µL of CellTiter-Glo (Promega). After a 15 min incubation at room temperature, samples were analyzed for luminescence intensity using a ViewLux High-throughput CCD imager equipped with clear filters.
A general note: qHTS replaces the single test concentration by a dilution series.
`CCCCCOC(=O)Nc1nc(=O)n([C@@H]2O[C@H](C)[C@@H](O)C2O)cc1F` (stereo not given in full): the Potency entry is “inactive”.

Turning to `N#Cc1ccc(Oc2ccc3c(c2)COB3O)cc1`, the Potency result was “inactive”.

On to `C[C@]12C=CC(=O)C=C1CC[C@@H]1[C@@H]2[C@@H](O)C[C@@]2(C)[C@@H]1CC[C@]2(O)C(=O)CO`, for which the Potency entry is “inactive”.

On to `CCC=CC[C@H]1C(=O)CC[C@@H]1CC(=O)OC`, for which the Potency result is “inactive”.

As for `COc1nc(C)cnc1NS(=O)(=O)c1cccnc1-c1ccc(-c2nnco2)cc1`, the Potency result was “inactive”.

For the compound `NS(=O)(=O)c1cc(Cl)c(Cl)c(S(N)(=O)=O)c1`, the Potency entry is “inactive”.

With `CC[C@H](C=C[C@@H](C)[C@H]1CC[C@H]2[C@@H]3CC=C4C[C@@H](O)CC[C@]4(C)[C@@H]3CC[C@]12C)C(C)C`, the Potency entry is “inactive”.

For the compound `N#CC(=C1Nc2ccccc2S1)c1ccnc(OCc2ccc(CN3CCOCC3)cc2)n1`, the Potency was 0.662 µM (active).

Take `N#CC(c1ccnc(NCCc2cccnc2)n1)c1nc2ccccc2s1` (stereo not given): the Potency is 23.5 µM (active).

As to `COc1cc(C=CC(=O)O)ccc1O`, the Potency entry is “inactive”.

Turning to `CC(C)c1c(C(=O)Nc2ccccc2)c(-c2ccccc2)c(-c2ccc(F)cc2)n1CC[C@H](O)C[C@@H](O)CC(=O)O`, the Potency result is “inactive”.

As to `CN(CC=CC#CC(C)(C)C)Cc1cccc2ccccc12`, the Potency result is “inactive”.

For the compound `COc1cc(F)c(C(C)C)cc1-c1ccc(C(F)(F)F)cc1CN1C(=O)O[C@H](c2cc(C(F)(F)F)cc(C(F)(F)F)c2)[C@@H]1C`, the Potency entry was “inactive”.

For `O=C(O)C1=CC(O)C(O)[C@H](O)C1` (stereo not given in full), the Potency entry is “inactive”.

Consider `CN1CCC[C@H]1CCO[C@](C)(c1ccccc1)c1ccc(Cl)cc1`, for which the Potency was 37.2 µM (active).

For the compound `CC(NCCc1ccc(O)cc1)C(O)c1ccc(O)cc1` (stereo not given), the Potency entry was “inactive”.

For `CC(=O)N1CCN(c2ccc(OCc3nn(C)c(C)c3-c3cccc4c(CCCOc5cc(C)c(Cl)c(C)c5)c(C(=O)O)n(Cc5cccnc5)c34)cc2)CC1`, the Potency is 18.7 µM (active).

Turning to `CC(C)(OCc1nn(Cc2ccccc2)c2ccccc12)C(=O)O`, the Potency result is “inactive”.

`Cc1nc2c([nH]1)CCN(C(=O)c1ccc(NC(=O)c3ccccc3-c3ccccc3)cc1)c1ccccc1-2`: the Potency result was “inactive”.

As for `CC1(COc2ccc3c(c2)ncn3-c2ccc3cccc(N4CCC(N)CC4)c3n2)COC1`, the Potency is 0.59 µM (active).

As for `CCN1C[C@H](C)n2c(c(O)c3c(=O)n(Cc4ccc(F)c(Cl)c4)nc(C(=O)NC)c32)C1=O`, the Potency result was “inactive”.

Take `COc1ccc(-c2oc3c(CC=C(C)C)c(O)cc(O)c3c(=O)c2O)cc1`: the Potency is 37.2 µM (active).

With `O=S(=O)(NCCNCC=Cc1ccc(Br)cc1)c1cccc2cnccc12`, the Potency is 18.7 µM (active).

As for `CC1=C(C(=O)Nc2cc3cn[nH]c3cc2F)C(c2ccc(C(F)(F)F)cc2)CC(=O)N1` (stereo not given), the Potency result was “inactive”.

As for `CCOC(=O)N1c2ccc(C(F)(F)F)cc2[C@@H](N(Cc2cc(C(F)(F)F)cc(C(F)(F)F)c2)C(=O)OC)C[C@H]1CC`, the Potency result was “inactive”.

As to `O=C(CC12CC3CC(CC(C3)C1)C2)Nc1cccc2nc(NCCNCCO)ccc12`, the Potency is 33.2 µM (active).

With `COC(=O)N1CCN(Cc2cccc(NC(=O)Nc3ccc(C)nc3)c2F)CC1`, the Potency result was “inactive”.

Turning to `CN1CC(=O)NC1=NC(=O)Nc1cccc(Cl)c1`, the Potency entry is “inactive”.

Regarding `CC1=C[C@@H]2[C@@H]([C@@H](O)C[C@@]3(C)[C@H]2C[C@@H](C)[C@]3(O)C(=O)CO)[C@@]2(C)Cc3cnn(-c4ccccc4)c3C=C12`, the Potency was 29.6 µM (active).

Consider `O=C(O)C1=CO[C@@H](O[C@@H]2O[C@H](CO)[C@H](O)[C@H](O)[C@H]2O)[C@@H]2C(CO)=CC[C@H]12`, for which the Potency entry was “inactive”.

Regarding `O=C1CCCC(=O)C1C(=O)c1ccc(C(F)(F)F)cc1[N+](=O)[O-]`, the Potency entry was “inactive”.

Regarding `O=c1[nH]nc(OCCCc2ccc(Cl)cc2)c(NCc2cccnc2)c1Br`, the Potency is 14.8 µM (active).

Turning to `CNc1nc(Nc2ccc(C(=O)N3CCOCC3)cc2OC)ncc1Cl`, the Potency result was “inactive”.

Consider `COc1cccc(OC)c1-c1cc(C(=O)NC2(C(=O)O)C3CC4CC(C3)CC2C4)nn1-c1ccnc2cc(Cl)ccc12` (stereo not given), for which the Potency result is “inactive”.

For `CN(C)N=Nc1nc[nH]c1C(N)=O`, the Potency entry was “inactive”.

As to `COc1ccnc(CS(=O)c2nc3ccc(OC(F)F)cc3[nH]2)c1OC` (stereo not given), the Potency entry was “inactive”.

In the case of `CN1C(=O)C(Cc2c[nH]c3ccccc23)NC1=S` (stereo not given), the Potency result was “inactive”.

Take `CN(C)CCOc1cc(-c2cn[nH]c2)ccc1NC(=O)C1COc2ccccc2O1` (stereo not given): the Potency entry was “inactive”.

As to `Cc1ccc(NC(=O)c2cccc(N(C)C)c2)cc1NC(=O)c1ccc(O)cc1`, the Potency is 2.64 µM (active).

Turning to `CC(C)N(CCCNC(=O)Nc1ccc(C(C)(C)C)cc1)C[C@H]1O[C@@H](n2cc(Br)c3c(N)ncnc32)[C@H](O)[C@H]1O`, the Potency was 29.6 µM (active).
